Laboratory results from PubChem BioAssay (Tox21).
Inconclusive results are not listed. Entries that show only a call come without a potency. Calls of active or inactive are those of the source. The call rests on the fitted dose curve; in most records, active means well fitted activation curve with a large enough effect in the repeat runs; inconclusive means weak or mixed curves, or effect the other way; inactive means no such curve, though single readings can be large or run the other way.
Potency means the concentration at half of the fitted maximal effect.

Experiment: qHTS assay to identify small molecule agonists of the estrogen related receptor signaling pathway with the pleiotropic PPARgamma coactivator (PGC) from Tox21 10K library (AID 1224842); further: nearly all actives have a fitted effect of over 15% in size
Settings: PGC/ERR reporter cell line, luciferase ONE-Glo, 18 h; series mostly up to 92.4 µM
Excerpt: National Center for Advancing Translational Sciences [NCATS] NIH Chemical Genomics Center [NCGC] U.S. Environmental Protection Agency [EPA] National Institutes of Environmental Health Sciences [NIEHS] National Toxicology Program [NTP] Assay overview: Estrogen related receptors (ERRs), the first orphan nuclear receptors discovered, play an important role in the control of cellular energy metabolism. ERRs are required for high-energy production in response to the environmental challenges. The pleiotropic PPARgamma coactivator (PGC) is a major partner of ERR and a key regulator in energy homeostasis. Together they have been implicated in the etiology of metabolic disorders such as Type 2 diabetes and metabolic syndrome. ERR-alpha was also identified as an adverse marker for breast cancer progression; ERR-alpha-positive tumors have a poor prognosis. To screen and to identify environmental compounds that perturb the PGC/ERR signaling pathways could provide valuable information for potential therapeutic or preventive measures in the treatment of metabolic disease. For identifying PGC/ERR agonists, PGC/ERR cell line (provided by NTP) has been used to screen Tox21 10K library.
Assay Protocol Summary: The PGC/ERR cells were dispensed at 2,000 cells/5 ul/well in 1536-well white plates using a Multidrop dispenser. After the assay plates were incubated at a 37 C/5% CO2 incubator for 6 hours, 23 nL of compounds dissolved in DMSO, positive and negative controls or DMSO only was transferred to the assay plate by a pin tool. The plates were incubated at 37 C for 18 hours. 4 ul/well of One-Glo reagent was added into the assay plates using a Flying Reagent Dispenser. After 30-minute incubation at room temperature, the luminescence intensity in the plates was measured using a ViewLux plate reader.
With `Cc1ccc(C(=O)C(C)CN2CCCCC2)cc1` (stereo not given) the Potency was “inactive”. In the case of `Cc1ccc(C(N)=O)cc1N`, the Potency is reported as “inactive”. In the case of `O=C(O)c1cccc(N(Cc2cccnc2)c2ccc(OC(F)F)c(OC(F)F)c2)c1`, the Potency is reported as “inactive”. With `C=CC[N+]1([C@H]2C[C@H]3[C@@H]4CC[C@H]5C[C@H](OC(C)=O)[C@@H](N6CCCCC6)C[C@]5(C)[C@H]4CC[C@]3(C)[C@H]2OC(=O)CC)CCCCC1` the Potency was “inactive”. For `CCc1nn(C2CCCCC2)c2cc(C3(C#N)CCC(C(=O)O)CC3)ccc12` (stereo not given), the Potency was “inactive”. In the case of `CC(O)C1CCCCC1` (stereo not given), the Potency is reported as “inactive”. With `C=Cc1c(C)c2cc3[nH]c(cc4nc(cc5nc(cc1[nH]2)C(C)=C5CCC(=O)O)C(CCC(=O)O)=C4C)c(C)c3C=C` the Potency was “inactive”. With `CCN(CC)CCOc1ccc2c(c1)C(=O)c1cc(OCCN(CC)CC)ccc1-2` the Potency was “inactive”. For `NC(N)=NN=C(/C=C/c1ccc([N+](=O)[O-])o1)/C=C/c1ccc([N+](=O)[O-])o1`, the Potency was “inactive”. In the case of `CCCCOC(=O)/C=C\C(=O)OCCCC`, the Potency is reported as “inactive”. For `CCN(CC)C(C)=O`, the Potency was “inactive”. For `CN1CCC(=C2c3ccccc3CCc3sccc32)CC1`, the Potency was “inactive”. With `CC(=O)OC/C=C/c1ccccc1` the Potency was “inactive”. With `C=CCCCCCC` the Potency was “inactive”. With `O=S1(=O)c2cccc3cccc(c23)N1CCCN1CCN(c2ccc(F)cc2)CC1` the Potency was “inactive”. For `Cc1cc(NC(=O)C(=O)O)cc(C)c1Oc1ccc(O)c2c1CCC2`, the Potency was “inactive”. In the case of `O=C(CC(=O)c1ccccc1)c1ccccc1`, the Potency is reported as 29.3 µM (active). For `OC(CCN1CCCCC1)(c1ccccc1)C1CCCCC1` (stereo not given), the Potency was “inactive”. For `CCC(=O)OC(C)(C)C1CC=C(C)CC1` (stereo not given), the Potency was “inactive”. In the case of `CC(C)(C)c1ccc(OCC2CO2)cc1` (stereo not given), the Potency is reported as “inactive”. In the case of `CCCCCC/C=C/C=O`, the Potency is reported as “inactive”. For `CC/C(=C\C(=N/O)C(N)=O)C(C)[N+](=O)[O-]` (stereo not given), the Potency was “inactive”. In the case of `NC(=S)N/N=C/c1cccnc1`, the Potency is reported as “inactive”. With `Cc1cccc(OCCOc2cccc(C)c2)c1` the Potency was “inactive”. With `Cc1ccccn1` the Potency was “inactive”. For `Nc1ccc(C(=O)N2CC3CC(CN(Cc4ccccc4)C3)C2)cc1`, the Potency was “inactive”. In the case of `CCCCCCCC/C=C\CCCCCCCC(N)=O`, the Potency is reported as “inactive”. In the case of `O=C(O)COC(=O)Cc1ccccc1Nc1c(Cl)cccc1Cl`, the Potency is reported as “inactive”. In the case of `CC(=O)[C@@]1(O)CC[C@H]2[C@@H]3C[C@H](C)C4=CC(=O)CC[C@]4(C)[C@H]3CC[C@@]21C`, the Potency is reported as “inactive”. In the case of `NCc1ccccc1`, the Potency is reported as “inactive”. For `CCCCCC(CO)CCC` (stereo not given), the Potency was “inactive”. With `Nc1nc(N)c2nc(CNc3ccc(C(=O)N[C@@H](CCC(=O)O)C(=O)O)cc3)cnc2n1` the Potency was “inactive”. For `CCCCCCCCC(CO)CCCCCC` (stereo not given), the Potency was “inactive”. For `CCCc1ccccc1`, the Potency was “inactive”. For `O=C(O)[C@@H]1[C@H]2C[C@H]3c4[nH]c5ccccc5c4CCN3C[C@@H]2CC[C@@H]1O`, the Potency was “inactive”. For `O=C(NN1CCCC1)NS(=O)(=O)c1ccc(Cl)cc1`, the Potency was “inactive”. For `CC(C)(C)c1cc(CO)cc(C(C)(C)C)c1O`, the Potency was “inactive”. With `COc1cc(C(C)(C)C)c(O)c(C(C)(C)C)c1` the Potency was “inactive”. With `Nc1nc(N)c(-c2ccccc2)s1` the Potency was “inactive”. With `CCOc1ccc2[nH]cc(C(=O)NCc3ccccc3)c(=O)c2n1` the Potency was “inactive”.
